Source: PubChem BioAssay
MARV entry inh – blocks Marburg virus binding or cell entry. Marburg virus pseudotype entry/binding inhibition, cell-based. Potency, µM (highest dose often 49.2 µM), hits mostly inhibitors. 18,000 tested, 6.5% active. AID 720532
Lassa entry – blocks Lassa virus binding or cell entry; Lassa virus pseudotyped entry inhibition, cell-based qHTS; Potency, µM (doses to about 49.2 µM), hits mostly inhibitors; 18,000 tested, 4.1% active
Hits are given with their value; n = inactive; u = inconclusive; x = not tested or not shown; ! = repeats disagree; [ ] = dose if it differs, or a comment. In the library only some 8% were active in any assay of this set; here they are far more common. Calls follow the shape of the full dose curve; tested in HEK293 cells.

SMILES	MARV entry inh	Lassa entry
Nc1c2ccccc2nc2ccccc12	14µM	u
CN1CCN(CCCN2c3ccccc3Sc3ccccc32)CC1	14.1µM	u
CN1CCN(Cc2ccc(-c3cc4ncnc(Nc5ccc(OCc6cccc(F)c6)c(Cl)c5)c4s3)o2)CC1	10µM	u
Cc1nc2ccccc2nc1CN1CCOc2ccc(C3(O)CCN(c4ccccc4F)CC3)cc2C1	n	u
CN(C)CC/C=C1\c2ccccc2COc2ccccc21	10µM	n
COC1=CC2C(=O)C(C(c3ccccc3)C2C)C1(C)O (configuration not stated)	n[8.59 µM]	n[8.59 µM]
CC1=C[C@@H](COc2ccccc2)O[C@@]2(C1)C(=O)N(Cc1ccccc1)c1ccccc12	u	n[8.59 µM]
c1ccc(Oc2ccc(Nc3ncc(-c4ccccc4)o3)cc2)cc1	n	x
CC(C)C[C@H]1C(=O)N2CCC[C@H]2[C@]2(O)O[C@](NC(=O)[C@@H]3C[C@@H]4c5cccc6[nH]cc(c56)C[C@H]4N(C)C3)(C(C)C)C(=O)N12	u	n
COc1ccc(-c2ccccc2[C@H]2[C@@H]3C=CC[C@@H](C)[C@@H]3C(=O)N2Cc2ccccc2)cc1	14µM	u
CN1C2CCC1CC(OC(c1ccc(F)cc1)c1ccc(F)cc1)C2 (configuration not stated)	5.62µM	u
COc1ccc(/C=C/c2cc(OC)cc(=O)o2)cc1	1.8µM	8.9µM
Cc1ccc(CN2C[C@H](Sc3ccccn3)C[C@H]2C(=O)Nc2ccc3sc(C)nc3c2)cc1	u	n
CCOC(=O)[C@@H]1CSCCS(=O)(=O)N1C(=O)c1ccc(Br)cc1	n	n
CC(=O)OC1CCC2(C)C3=C(CCC2C1(C)C)[C@@]1(C)CCC(C(C)CCC=C(C)C)[C@@]1(C)CC3 (some centres not stated)	n	n
C=CC1CC2C=CCOP(=S)(O1)O2 (configuration not stated)	n	n
C[C@@H]1C[C@H]2[C@@H]3CCC4=CC(=O)C=C[C@]4(C)[C@@]3(F)[C@@H](O)C[C@]2(C)[C@@]1(O)C(=O)COC(=O)c1cccc(S(=O)(=O)O)c1	n	n
CC1=C[C@@H](COCc2ccccc2)O[C@@]2(C1)C(=O)N(Cc1ccccc1C(F)(F)F)c1ccccc12	n[8.59 µM]	n[8.59 µM]
O=C(C=Cc1ccccc1)N1CCC[C@H]1CO	n[8.59 µM]	n[8.59 µM]
CCCCCCCCN=C(N)c1ccc(C(=O)OCC2CCCCC2)cc1	2.8µM	13µM
O=C1CCCC2=C1[C@H]1O[C@](c3ccsc3)(Cc3c1ccc1ccccc31)O2	n[8.59 µM]	n[8.59 µM]
CCOC(=O)C1OC1C(=O)NC(CC(C)C)C(=O)NCCC(C)C (configuration not stated)	3.5µM	n
COc1ccc2c(c1)OC(C)(C)C(c1ccccc1)C2c1ccc(OCCN2CCCC2)cc1 (configuration not stated)	4.5µM	u
CC(=O)Oc1c(-c2ccccc2)oc2c(CC=C(C)C)c3c(c(OC(C)=O)c2c1=O)C=CC(C)(C)O3	n	n
CCC1=CC2CN3CCc4c([nH]c5ccccc45)[C@@](C(=O)OC)(C2)[C@@H]13	7.9µM	u
SMILES	MARV entry inh	Lassa entry
CC(=O)C1=C(C)N(CCC=Cc2ccccc2)C(=O)NC1c1ccccc1 (configuration not stated)	u	n[8.59 µM]
CCCCCCC(=O)O[C@H]1CC[C@H]2[C@@H]3CCc4cc(O)ccc4[C@H]3CC[C@]12C	n	32µM
COC(=O)N[C@H](C(C(=O)OC)=C(C)NCc1ccccc1)c1ccc(Cl)cc1	n[8.59 µM]	n[8.59 µM]
C[C@@H](CN1c2ccccc2Sc2ccccc21)N(C)C	10µM	n
COc1ccc(C(OCCN2CCC[C@H](C(=O)O)C2)(c2ccc(OC)cc2)c2ccc(OC)cc2)cc1	n	4.5µM
COC(=O)C(C(=O)OC)[C@H]1c2ccccc2[C@@H]2C(=C[C@@H](C)[C@H]3C(=O)N(c4ccccc4)C(=O)[C@H]32)N1C(=O)OC	n[8.59 µM]	n[8.59 µM]
O=C(c1cccs1)N1C[C@H](O)[C@H](n2cc(C3CC3)nn2)C[C@@H]1c1ccc(Cl)cc1	n	x
COc1ccc(C2Sc3ccccc3N(CCN(C)C)C(=O)[C@@H]2OC(C)=O)cc1 (some centres not stated)	u	n
COc1ccc([C@]23Cc4c(ccc5ccccc45)[C@H](O2)c2c(cc(-c4ccccc4)oc2=O)O3)cc1	n[8.59 µM]	n[8.59 µM]
Oc1ccc(Cl)c2cccnc12	n	n
COC(=O)C1=C(C)N(Cc2ccccc2)C(=NCC2CC2)NC1c1ccccc1 (configuration not stated)	n[8.59 µM]	n[8.59 µM]
CCC(C)c1cc([N+](=O)[O-])cc([N+](=O)[O-])c1OC(=O)OC(C)C (configuration not stated)	u	18µM
COc1ccccc1-c1cc(NCc2cccnc2)ncn1	n	n
CCC[C@H]1CN(Cc2cccnc2)C(=O)[C@H]1CC(=O)Nc1ccc(Br)cc1	n	n
CC(C)=CCN1C(=O)[C@]2(O[C@H](COc3ccccc3)CC3=C2CCC3)c2ccccc21	n[8.59 µM]	n[8.59 µM]
CC1CCC2C(C)C(=O)OC3OC4(C)CCC1C32OO4 (configuration not stated)	n	u
CCN(CC)CCCC(C)Nc1c2ccc(Cl)cc2nc2ccc(OC)cc12 (configuration not stated)	1.1µM	u
COc1ccc2c(c1)[C@@]1(OCCC=C[C@@H]1C)C(=O)N2Cc1ccc(Br)cc1	n[8.59 µM]	n[8.59 µM]
O=C(c1ccc([N+](=O)[O-])cc1)N1[C@H](COCc2ccccc2)C=CS1(=O)=O	n	n
COc1ccccc1N1CCNCC1	n	n
COc1ccc(O[C@H]2C=C[C@@H](c3ccccc3)O[C@H]2COC(=O)CCC(C)=NO[C@H](C)c2cn([C@H](CO)Cc3ccccc3)nn2)cc1	n[8.59 µM]	n[8.59 µM]
CN1CCC(CN2c3ccccc3Sc3ccccc32)C1 (configuration not stated)	10µM	16µM
COc1cc(CN2CCOc3ccc(CN4CCN(CCO)CC4)cc3C2)ccc1F	n	n
COCCN1C(=O)NC(c2cccc(C(F)(F)F)c2)C(C(=O)OC)=C1C (configuration not stated)	n[8.59 µM]	n[8.59 µM]
Cc1ccccc1C(OCCN(C)C)c1ccccc1 (configuration not stated)	u	n
SMILES	MARV entry inh	Lassa entry
COC(=O)c1c(C(=O)OC)c2c3ccccc3cc(C3CC3)n2c1C(=O)OC	n[8.59 µM]	n[8.59 µM]
Cc1ccsc1C(=CCCN1CCC[C@@H](C(=O)O)C1)c1sccc1C	n	n
O=C(C=Cc1ccccc1)Nc1cccc(C(=O)NC2CC2)c1	n	n
CCOC(=O)OC[C@H]1O[C@H](C#Cc2ccc(C)cc2C)C=C[C@H]1OC(=O)OCC	n[8.59 µM]	n[8.59 µM]
COC(=O)Nc1nc2ccc(Oc3cccc(NC(=O)Nc4cc(C(F)(F)F)ccc4F)c3)cc2[nH]1	u	n
CSC[C@H]1CN(Cc2ccccc2)C(=O)[C@H]1CC(=O)Nc1ccc(Br)cc1	n	n
CC(C)OC(=O)[C@H](C)NC(=O)N1CCc2nc(-c3ccccc3)c3c(c2C1)CO[C@@H](C)C3	n[8.59 µM]	n[8.59 µM]
O=C(O)c1ccc2[nH]cc(CCCCN3CC=C(c4ccccc4)CC3)c2c1	u	n
